An excerpt weighted towards active compounds, which were near 3.2% of everything screened.
PAX8 reporter: inhibitors of PAX8 transcriptional activity in RMG-I cells | actives 1.2% (n = 360,000) | RMG-I TPO-luciferase reporter, SteadyGlo, 24 h | inhibition, % at 12.6 µM;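 active = mean replicate inhibition at least 60% with every replicate also reaching 60%; inconclusive = only one of the two criteria is met; inactive = mean below 60% and not all replicates reaching 60%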;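 also: luciferase light reporting Pax8 driven TPO promoter activity; plate controls were median of neutral control wells for no effect and mitoxantrone controls for full effect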
TWEAK Fn14 block: blocks TWEAK-Fn14 interaction in a reporter cell assay | TWEAK-stimulated Fn14 reporter cells, luciferase luminescence, 8 h | inhibition, % at 10 µM | actives 2% (n = 360,000) | AID 1159606; in the data active = inhibition above about 50%
LGR2 antag: Drosophila LGR2 receptor signaling inhibition; inhibition, % at 9.99 µM; HEK293 LGR2, CRE-luciferase, bursicon-stimulated, 4 h; actives 0.35% (n = 380,000); AID 720647;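 active = drop in luminescence signal, shown as inhibition above about 50% in the replicate tests, limit read from the data, passing the limit was not always enough; inconclusive = probably only some replicates passing the limit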;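 also: agonist challenge used bursicon conditioned medium at about half maximal strength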
LMP1 NFkB inh: inhibitors of Epstein-Barr LMP1-induced NF-kappaB reporter | LMP1-induced NF-kappaB luciferase reporter cells, luminescence | inhibition, % at 12.5 µM | actives 0.69% (n = 350,000); in the data active = inhibition above about 41%; inconclusive = no clear call, values can overlap the other calls;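 also: 0% = neutral control wells and 100% = reference inhibitor control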
EWS-Fli block: inhibitors of EWS/Fli oncoprotein transcriptional activity; actives 0.67% (n = 350,000); inhibition, % at 12.6 µM; AID 651661; A673 NR0B1-luciferase reporter, viability-normalised;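 active = mean inhibition of at least 50% after viability correction, with every replicate also passing that limit; inconclusive = mean reaches 50% but only one of two replicates passes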;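 also: firefly luciferase signal divided by Alamar Blue viability fluorescence both relative to DMSO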
TROY signal inh: blocks TROY-dependent signaling in reporter cells; Q293 LMP1-TROYcd NF-kB luciferase reporter, 4 h; inhibition, % at 10 µM; actives 0.98% (n = 360,000); AID 1347056;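 active = compounds whose plate-normalised and pattern-corrected inhibition of the luciferase reporter signal at the single screening dose is 50% or more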
Active calls of the source: *; u = inconclusive; x = no result shown.

SMILES	PAX8 reporter	TWEAK Fn14 block	LGR2 antag	LMP1 NFkB inh	EWS-Fli block	TROY signal inh
CC(=O)Nc1cc(-c2cccc(C(=O)NCCN(C)C)c2)cn2c(-c3ccccc3)cnc12	7.8	-59.3	-0.4	x	-4.5	-10.6
O=C1CCCC2=C1C1(CCCCC1)N=C(Nc1nc3ccccc3o1)N2	12.3	74.6*	x	-72.5	x	1.9
CC(C)=CCc1cc(-c2oc3cc(O)cc(O)c3c(=O)c2O)ccc1O	x	49.5	-28.0	-17.8	-5.3	24.3
COc1ccc(S(=O)(=O)Nc2ccc3c(c2)CC(=O)N([C@@H](C)CO)C[C@@H](C)[C@H](CN(C)Cc2ccc(C(F)(F)F)cc2)O3)cc1	110.7*	x	21.0	x	41.7	x
CC(C)OCCCn1c(SCC(=O)N2CCCC2=O)nc2ccccc2c1=O	2.4	0.9	-22.4	0.3	-10.3	-24.7
CCOC(=O)c1c(C)[nH]c(/C(C)=N/O)c1C	x	10.1	x	-1.8	x	-1.5
CCCC(=O)Nc1ccc2c(c1)C(=O)N(C)[C@H]1CC[C@H](CC(=O)NCCc3ccccc3)O[C@H]1CO2	-4.1	x	0.5	x	-8.1	x
CCCNC(=O)Nc1ccc2c(c1)C(=O)N(C)C[C@@H](OC)[C@H](C)CN(C(=O)C1CC1)[C@@H](C)CO2	7.3	x	12.1	x	-7.0	x
C[C@@H]1CN([C@H](C)CO)S(=O)(=O)c2ccc(C#CCN(C)C)cc2O[C@@H]1CN(C)Cc1ccc(F)cc1	x	x	22.7	x	6.4	x
Cc1ccccc1C(=O)N1CCC2CC1c1cc(Cl)ccc12 (stereo not given)	-6.4	3.6	-28.0	1.7	8.3	81.1*
Cc1cccc(N2CC(C(=O)Nc3ccc4c(c3)OCCO4)CC2=O)c1C (stereo not given)	10.6	63.1*	4.6	1.4	9.7	34.4
Cc1ccccc1/C=C1\SC(=S)N(/N=C/c2cc([N+](=O)[O-])ccc2O)C1=O	-10.9	16.7	5.2	-7.7	8.1	77.8*
Cc1ccc(S(=O)(=O)N2CCCCC2)cc1NC(=O)Cn1ccc(C(F)(F)F)n1	7.7	15.7	5.5	1.7	9.3	9.1
O=C(O)c1cccc(N/N=C/c2sc(N3CCOCC3)nc2-c2ccccc2)c1	x	-76.5	-115.4	-35.0	x	-88.4
Cc1ccc(S(=O)(=O)Nc2ccc3c(c2)C(=O)N([C@H](C)CO)C[C@H](C)[C@@H](CN(C)C(=O)CCCN(C)C)OCCCC[C@H](C)O3)cc1	-11.6	x	-13.6	x	-9.5	x
O=C(Nc1cccc(Cl)c1Cl)c1snnc1-c1ccccc1	x	0.2	x	8.2	x	8.1
C/C(=N\NC(=O)C(c1ccccc1)c1ccccc1)c1ccccn1	77.3*	56.7*	24.8	7.9	x	-24.3
COc1ccc(S(=O)(=O)N(C)C[C@H]2Oc3ccc(NC(=O)C4CCCCC4)cc3CC(=O)N([C@H](C)CO)C[C@H]2C)cc1	11.4	x	-19.6	x	-0.4	x
COc1ccc2c(c1)/C(=C\c1cccc(/C=C3/C(=O)Nc4ccc(OC)cc43)n1)C(=O)N2	27.3	100.4*	73.7*	89.4*	66.6*	30.7
Cc1cc[n+](C(C)C(=O)c2ccc(-c3ccccc3)cc2)cc1 (stereo not given)	68.5*	28.5	-6.0	15.4	15.3	14.4
C[C@@H]1CN([C@H](C)CO)C(=O)Cc2cc(NS(=O)(=O)c3ccc(Cl)cc3)ccc2O[C@H]1CN(C)C(=O)Nc1ccc2c(c1)OCO2	-2.2	x	13.3	x	-5.0	x
C[C@@H]1CN([C@@H](C)CO)C(=O)c2cc(NC(=O)Nc3cccc4ccccc34)ccc2O[C@@H](C)CCCCO[C@H]1CN(C)CC1CCCCC1	-21.2	x	8.6	x	90.7*	x
O=C(Nc1nnc(CCS(=O)(=O)c2ccc(Br)cc2)s1)c1ccc([N+](=O)[O-])cc1	-9.8	51.1*	x	-6.2	x	-19.6
O=C1OC(c2ccccc2)(c2cc(Br)ccc2O)c2ccccc21 (stereo not given)	16.6	55.9*	23.7	-2.4	-8.5	74.3*
COCCCNC(=O)C1CCC(=O)N1Cc1ccccc1Cl (stereo not given)	x	85.4*	-11.0	2.5	x	x
SMILES	PAX8 reporter	TWEAK Fn14 block	LGR2 antag	LMP1 NFkB inh	EWS-Fli block	TROY signal inh
Cc1cc(C(=O)COC(=O)c2ccc(O)cc2O)c(C)n1-c1ccccc1	-138.2	76.8*	x	-9.5	-51.2	82.8*
Cc1cccc(N(C(=O)CNC(=O)c2ccco2)C(C(=O)NCC2CCCO2)c2ccccc2)c1 (stereo not given)	-11.8	67.0*	6.8	2.7	6.9	1.7
C[C@@H]1CN([C@H](C)CO)C(=O)c2cc(NC(=O)CCC(F)(F)F)ccc2O[C@@H](C)CCCCO[C@H]1CN(C)C(=O)Cc1ccccc1	1.6	x	-7.9	x	4.3	x
O=C(Nc1ccccc1)c1ccc(F)c(S(=O)(=O)N2CCOCC2)c1	-1.8	0.6	x	1.0	x	-4.8
COc1ccc2c3c(n(C)c2c1)[C@@H](CO)N(C(=O)Nc1ccccc1F)CC31CN(C(=O)c2ccccc2)C1	x	x	-3.2	x	9.5	x
O=C(CSc1ncccc1-c1nc2ccccc2[nH]1)N1CCc2ccccc21	89.8*	67.1*	-20.5	-19.4	-47.7	61.7*
CCCNC(=O)N1[C@H](CO)[C@H](c2ccccc2)[C@@H]1CNC(=O)C1CC1	x	x	7.7	x	x	x
CC(C)=CCc1cc([C@@H]2COc3c(ccc4c3C=CC(C)(C)O4)C2)c(O)cc1O	x	63.4*	14.4	17.2	11.7	10.1
CC(=O)CC(C)(C)n1nnc(-c2ccccc2)n1	x	92.2*	-8.0	-4.9	x	-2.6
C[C@@H]1CN([C@@H](C)CO)C(=O)c2ccccc2-c2ccccc2CO[C@@H]1CN(C)C	-25.0	x	-7.9	x	-4.2	x
COc1ccc(NC(=O)Nc2ccc3c(c2)C(=O)N([C@@H](C)CO)C[C@@H](C)[C@H](CN(C)C)OCCCC[C@H](C)O3)cc1	-32.2	x	8.0	x	-3.1	x
C[C@@H]1CCCCO[C@H](CN(C)Cc2ccc(C(F)(F)F)cc2)[C@H](C)CN([C@@H](C)CO)C(=O)c2cc(NC(=O)c3ccccc3)ccc2O1	84.5*	x	-4.1	x	64.3*	x
Nc1ncccc1OCc1cccc(C(F)(F)F)c1	-3.9	-14.5	-14.7	-10.0	-6.2	-8.5
COC(=O)c1ccc(/C=C/C(=O)OCC(=O)Nc2sccc2C(N)=O)cc1	x	67.7*	x	8.8	x	45.3
CC1=Nc2ccccc2/C1=C/c1sc(=N)n(-c2nccs2)c1O	x	101.0*	-2.4	29.4	x	73.5*

High-throughput results: PubChem BioAssay, several laboratories
